A selection follows.
CYP2C19 activ: activators of human cytochrome P450 2C19 | activation factor at 5 µM | recombinant CYP2C19, luciferin-H EGE luminescence; hits give high values; 0 = fully inhibited enzyme, 1 = untreated enzyme | 96,000 tested, under 10 active | P33261;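 active means activation factor of at least 2 at 5 µM in the primary screen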;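 further: 0 = wells with 2.5 mM tranylcypromine and 1 = vehicle-only wells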
Target sequence (P33261 whole entry, looked up): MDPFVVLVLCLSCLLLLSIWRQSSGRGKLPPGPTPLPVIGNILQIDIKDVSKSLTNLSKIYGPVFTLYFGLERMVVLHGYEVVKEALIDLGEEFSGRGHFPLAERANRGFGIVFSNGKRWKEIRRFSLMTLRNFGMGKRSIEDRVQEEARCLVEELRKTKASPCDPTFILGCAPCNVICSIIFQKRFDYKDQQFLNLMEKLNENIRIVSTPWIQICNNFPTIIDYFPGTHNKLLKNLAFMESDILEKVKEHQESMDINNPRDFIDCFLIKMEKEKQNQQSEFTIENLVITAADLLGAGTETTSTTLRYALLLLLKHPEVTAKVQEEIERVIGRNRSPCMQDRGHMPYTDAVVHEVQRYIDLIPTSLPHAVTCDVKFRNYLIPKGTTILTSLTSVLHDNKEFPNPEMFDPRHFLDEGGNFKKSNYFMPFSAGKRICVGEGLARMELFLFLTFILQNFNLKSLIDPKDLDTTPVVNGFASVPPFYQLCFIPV
CYP2C9 inhib: human CYP2C9 inhibition | CYP2C9 Supersomes, luciferin-H conversion, luminescence | inhibition, % at 5 µM | AID 777 | hit rate 20% among 96,000;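 active means blocking of liver enzyme CYP2C9 beyond about 50% at 5 µM, limit read from the data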
CYP2C9 activ: increases human cytochrome P450 2C9 activity. P11712. recombinant CYP2C9, luciferin-H conversion, luminescence; hits give high values; factor 1 = untreated enzyme, 0 = blocked. AID 1024. hit rate 1.4% among 96,000. activation factor at 5 µM;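 active means activation factor of 2 or more for CYP2C9 at a 5 µM dose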;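 further: 0 = sulfaphenazole-blocked wells and 1 = vehicle-only wells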
CYP2C19 inh: blocks human cytochrome P450 2C19; hit rate 21% among 96,000; AID 778; inhibition, % at 5 µM; CYP2C19 Supersomes, luciferin-H EGE luminescence, 30 min; P33261;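 active means CYP2C19 inhibition above a set limit at 5 µM in the primary screen, cut at about 50% in these data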;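 further: plate controls were negative control wells for no effect and 2.5 mM tranylcypromine positive control for full effect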
* = called active by the depositor.

Results for N#Cc1ccc(-c2ccc(F)cc2)nc1Oc1ccc(Cl)c(Cl)c1 ?
CYP2C19 activ: 1.1; CYP2C9 inhib: -32; CYP2C9 activ: 1.3; CYP2C19 inh: -14

How did COc1ccc(C(OC(=O)c2ccco2)C(=O)NCc2ccco2)cc1 (configuration not stated) do in these assays?
CYP2C19 activ: 0.9; CYP2C9 inhib: 20; CYP2C9 activ: 0.8; CYP2C19 inh: 13

How did CCC(=O)Nc1nc(C)c(-c2csc(Nc3ccc(S(=O)(=O)Nc4cc(C)on4)cc3)n2)s1 do in these assays?
CYP2C19 activ: 1; CYP2C9 inhib: 33; CYP2C9 activ: 0.7; CYP2C19 inh: -2

What do the screens show for `Cc1ccc(CSC2=Nc3sccc3C3=NC(=O)CN23)cc1`?
CYP2C19 activ: 0.3; CYP2C9 inhib: 26; CYP2C9 activ: 0.7; CYP2C19 inh: 66*

What do the screens show for `CC(C)NC(=O)COC(=O)c1ccc(Oc2ccccc2)cc1`?
CYP2C19 activ: 0.8; CYP2C9 inhib: 23; CYP2C9 activ: 0.8; CYP2C19 inh: 18

What do the screens show for `Cc1ccc(OCCn2ccc(=O)[nH]c2=O)cc1C`?
CYP2C19 activ: 1.1; CYP2C9 inhib: -3; CYP2C9 activ: 1; CYP2C19 inh: -10

Results for CC(C)(C)C1=Nn2c(nnc2-c2ccccn2)SC1 ?
CYP2C19 activ: 0.9; CYP2C9 inhib: -10; CYP2C9 activ: 1.1; CYP2C19 inh: 9

What do the screens show for `CC(C)C(OC(=O)c1cccs1)C(=O)NCc1ccco1` (configuration not stated)?
CYP2C19 activ: 0.4; CYP2C9 inhib: 42; CYP2C9 activ: 0.6; CYP2C19 inh: 60*

How did Cc1ccc(NCCc2ccc(C)nc2)cc1 do in these assays?
CYP2C19 activ: 0; CYP2C9 inhib: 22; CYP2C9 activ: 0.8; CYP2C19 inh: 96*

What do the screens show for `Cc1ccc(-n2c(SCC(=O)OC(C)C)nnc2-c2cnccn2)cc1`?
CYP2C19 activ: 1; CYP2C9 inhib: -8; CYP2C9 activ: 1.1; CYP2C19 inh: 4

Results for C=C(C)Cn1c(CCCNC(=O)CCC)nc2ccccc21 ?
CYP2C19 activ: 0.9; CYP2C9 inhib: -77; CYP2C9 activ: 1.8; CYP2C19 inh: 8

What do the screens show for `Cc1ccc(S(=O)(=O)Cc2ccc(C(=O)N3CCN(c4ccc(F)cc4)CC3)o2)cc1`?
CYP2C19 activ: 0.6; CYP2C9 inhib: 74*; CYP2C9 activ: 0.3; CYP2C19 inh: 37

How did S=c1nc[nH]c2c1[nH]c1ccccc12 do in these assays?
CYP2C19 activ: 0.9; CYP2C9 inhib: -4; CYP2C9 activ: 1; CYP2C19 inh: 11

How did O=C(O)C(Cc1ccccc1)N1C(=O)/C(=C/c2cccc3ccccc23)SC1=S (configuration not stated) do in these assays?
CYP2C19 activ: 0.9; CYP2C9 inhib: 72*; CYP2C9 activ: 0.3; CYP2C19 inh: 12

How did CC(=O)N1CCC2(CC1)C(C#N)=C(N)Oc1n[nH]c(CSc3ccc(C)cc3)c12 do in these assays?
CYP2C19 activ: 0.6; CYP2C9 inhib: 53*; CYP2C9 activ: 0.5; CYP2C19 inh: 41

What do the screens show for `CC(=O)c1cccc(NC(=O)C(OC(=O)/C=C/c2ccc3c(c2)OCO3)c2ccccc2)c1` (configuration not stated)?
CYP2C19 activ: 0.2; CYP2C9 inhib: 95*; CYP2C9 activ: 0.1; CYP2C19 inh: 76*

What do the screens show for `COc1ccc(C)cc1S(=O)(=O)N(CC(=O)N1CCCC1)c1ccccc1`?
CYP2C19 activ: 0.9; CYP2C9 inhib: 89*; CYP2C9 activ: 0.1; CYP2C19 inh: 14

Results for CC1(C)C(O)=C(c2nc3ccccc3[nH]2)C(=N)N1c1ccccc1 ?
CYP2C19 activ: 0.7; CYP2C9 inhib: 36; CYP2C9 activ: 0.6; CYP2C19 inh: 30

Results for Cc1ccc(CCNC(=O)NC(C)(C)C)cc1 ?
CYP2C19 activ: 0.8; CYP2C9 inhib: 12; CYP2C9 activ: 0.9; CYP2C19 inh: 24

What do the screens show for `COC(=O)[C@H](CCSC)NC(=O)Nc1ccc(C)c(C)c1`?
CYP2C19 activ: 0.4; CYP2C9 inhib: 22; CYP2C9 activ: 0.8; CYP2C19 inh: 62*

Results for O=C(NCCN1CCOCC1)c1ccc2c(c1)N(Cc1ccccc1)CCS2 ?
CYP2C19 activ: 0.5; CYP2C9 inhib: 63*; CYP2C9 activ: 0.4; CYP2C19 inh: 54*

Results for COc1ccc(C(=O)Nc2nnc(C(F)(F)F)s2)cc1 ?
CYP2C19 activ: 0.9; CYP2C9 inhib: 75*; CYP2C9 activ: 0.3; CYP2C19 inh: 6

Results for Cc1ccc(N2C(=O)[C@@H]3Cc4ccccc4CN3C2=O)cc1 ?
CYP2C19 activ: 1; CYP2C9 inhib: -17; CYP2C9 activ: 1.2; CYP2C19 inh: 3

Results for O=C(NC1(C(F)(F)F)NC(=O)N(Cc2cccnc2)C1=O)c1cccs1 (configuration not stated) ?
CYP2C19 activ: 0.5; CYP2C9 inhib: 37; CYP2C9 activ: 0.6; CYP2C19 inh: 52*

Results for Cc1cc(Cl)ccc1OCC(=O)NCCOc1nc(N2CCCCC2)nc(N2CCOCC2)n1 ?
CYP2C19 activ: 0.9; CYP2C9 inhib: 24; CYP2C9 activ: 0.8; CYP2C19 inh: 9

What do the screens show for `CCn1c(COc2ccccc2C)nnc1SCC(=O)N1CCCCC1`?
CYP2C19 activ: 0.8; CYP2C9 inhib: -16; CYP2C9 activ: 1.2; CYP2C19 inh: 18

Results for O=C1NCCN1C(=O)N(c1ccccc1)c1ccccc1 ?
CYP2C19 activ: 1; CYP2C9 inhib: -1; CYP2C9 activ: 1; CYP2C19 inh: 4

What do the screens show for `CCOC(=O)CSc1nc2ccc(S(=O)(=O)N3CCOCC3)cc2[nH]1`?
CYP2C19 activ: 0.9; CYP2C9 inhib: 21; CYP2C9 activ: 0.8; CYP2C19 inh: 6

What do the screens show for `COC(=O)c1c(C(=O)OC)n(CCCN)c2ccc(C)cc12`?
CYP2C19 activ: 0.7; CYP2C9 inhib: 6; CYP2C9 activ: 0.9; CYP2C19 inh: 25

How did CCOc1cc(C(=O)CCC(=O)OCC(=O)N2c3ccccc3NC(=O)C2(C)C)ccc1O do in these assays?
CYP2C19 activ: 0.7; CYP2C9 inhib: 12; CYP2C9 activ: 0.9; CYP2C19 inh: 30

How did Cc1ccc(S(=O)(=O)/C(C#N)=C/c2c(N3CCN(C)CC3)nc3c(C)cccn3c2=O)cc1 do in these assays?
CYP2C19 activ: 0.9; CYP2C9 inhib: 85*; CYP2C9 activ: 0.2; CYP2C19 inh: 9

How did Cc1cc(C(=O)Nc2cnn(Cc3ccc(Cl)cc3Cl)c2)no1 do in these assays?
CYP2C19 activ: 0.9; CYP2C9 inhib: -12; CYP2C9 activ: 1.1; CYP2C19 inh: 12

What do the screens show for `O=C1C2C3C=CC(C3)C2C(=O)N1CCN1CCN(S(=O)(=O)c2ccc3ccccc3c2)CC1` (configuration not stated)?
CYP2C19 activ: 0.7; CYP2C9 inhib: -70; CYP2C9 activ: 1.7; CYP2C19 inh: 34

How did COc1ccc(OCc2nc3ccccc3[nH]2)cc1 do in these assays?
CYP2C19 activ: 0.5; CYP2C9 inhib: 24; CYP2C9 activ: 0.8; CYP2C19 inh: 49

What do the screens show for `CCN1CCN(CCC(=O)Nc2ccccc2OC)CC1`?
CYP2C19 activ: 1.1; CYP2C9 inhib: -6; CYP2C9 activ: 1.1; CYP2C19 inh: -8
